MEKK3 PB1 HTS – MEKK3-MEK5 PB1 interaction, increase or decrease; binding response (% of control), % at 10 µM; Q99759; bead-based flow cytometry, Alexa488-MEK5 binding to MEKK3; actives lie on both sides; 0 = blocked by unlabeled MEK5, 100 = vehicle; AID 1529; 290,000 compounds, 1.4% hits;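 active = binding response more than 3 SD above or below the average of its plate-row segment, actives on both sides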;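 also: Alexa488 bead fluorescence after subtracting the streptavidin-only scavenger bead signal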
MEKK2mut PB1 HTS – signal of MEK5 binding to mutant human MEKK2 PB1 domain; 290,000 compounds, 0.35% hits; AID 1530; bead flow cytometry, Alexa488-MEK5 binding to MEKK2 mutant; percent response, % at 10 µM; in the data active = percent response above about 24%, passing the limit was not always enough
dFosB activator – mouse delta FosB homodimer activation. purified delta FosB, TAMRA-CDK5 oligo fluorescence polarization; percent of positive-control signal above neutral wells. P13346. AID 493131. activation, % at 25 µM. 340,000 compounds, 0.99% hits;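 active = mean activation above about 17%, with every replicate also reaching it, limit read from the data, passing the limit was not always enough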
Target sequence (P13346 whole entry, looked up): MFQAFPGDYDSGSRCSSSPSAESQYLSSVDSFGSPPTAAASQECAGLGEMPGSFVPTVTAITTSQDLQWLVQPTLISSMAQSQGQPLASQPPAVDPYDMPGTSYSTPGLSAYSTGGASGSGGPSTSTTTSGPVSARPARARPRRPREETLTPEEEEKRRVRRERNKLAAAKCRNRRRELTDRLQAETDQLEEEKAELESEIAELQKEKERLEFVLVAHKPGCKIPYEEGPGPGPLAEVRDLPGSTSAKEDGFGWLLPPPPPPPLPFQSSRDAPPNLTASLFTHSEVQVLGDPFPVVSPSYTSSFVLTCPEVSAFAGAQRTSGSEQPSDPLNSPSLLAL
DNA FID counter – fluorescent intercalator displacement, NS3 helicase counter-screen | inhibition, % at 7.9 µM | 290,000 compounds, 0.17% hits | DNA fluorescent intercalator displacement, fluorescence; in the data active = inhibition above about 37%;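 also: 0% = vehicle and 100% = reference compound; higher means more ethidium bromide displaced from hairpin DNA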
MEKK2 WT-MEK5 – raises or lowers MEK5 binding to wildtype human MEKK2 PB1 domain | 290,000 compounds, 1.1% hits | AID 1531 | Q9Y2U5 | bead flow cytometry, Alexa488-MEK5 binding to MEKK2 WT; actives lie on both sides | binding response (% of control), % at 10 µM; in the data active = binding response below about 67% or above about 130%
MEKK2wt confirm – raises or lowers MEK5 binding to wildtype human MEKK2, retest | shares compounds with MEKK3 PB1 HTS | bead flow cytometry, Alexa488-MEK5 binding to MEKK2 WT; actives lie on both sides | binding response (% of control), % at 10 µM | 5,900 compounds, 2.4% hits | AID 1892; in the data active = binding response below about 16% or above about 210%; inactive = in between
MEKK2mut confirm – signal of MEK5 binding to mutant human MEKK2, retest. shares compounds with MEKK3 PB1 HTS. bead flow cytometry, Alexa488-MEK5 binding to MEKK2 mutant. percent response, % at 10 µM. 5,900 compounds, 2% hits; in the data active = percent response mostly above about 71%, no sharp cut-off; inactive = mostly below about 38%;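 also: higher means compound restores mutant binding toward wildtype level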
MEKK3-MEK5 inh – MEKK3-MEK5 PB1 inhibition, single concentration confirmation | shares compounds with MEKK3 PB1 HTS | bead flow cytometry, Alexa488-MEK5 binding to MEKK3; active compounds read low | binding response (% of control), % at 10 µM | 5,900 compounds, 1.8% hits | AID 1894;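 active = binding response below 72% of control, or above a set upper limit, though filed actives all read lower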;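 also: 100% = DMSO only wells and 0% = binding blocked by excess unlabeled MEK5; lower values mean stronger disruption of MEK5 binding to MEKK3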
An asterisk follows results filed as active; [ ] = dose if it differs, or a comment. In the library only some 2.9% were active in any assay of this set; here they are far more common.

`CCOc1ccccc1NC(=O)CSc1nc2nc(-c3cccs3)cc(C(F)(F)F)c2c(=O)[nH]1` gave MEKK3 PB1 HTS 73.0*[inhibitor], MEKK2mut PB1 HTS -30.0, dFosB activator -18.3, DNA FID counter -17.2, MEKK2 WT-MEK5 59.0*[inhibitor], MEKK2wt confirm 94.0, MEKK2mut confirm -8.0 and MEKK3-MEK5 inh 98.0.
`COc1ccccc1NC(=O)Nc1nc(CC(=O)Nc2ccc(N(C)C)cc2)cs1` gave dFosB activator -0.6.
For CCN(CC)CCCNC(=O)c1cc2c(-c3cccc(OC)c3)nn(C)c2s1 the results were MEKK3 PB1 HTS 101.0, MEKK2mut PB1 HTS 13.0, dFosB activator -42.2, DNA FID counter 26.9 and MEKK2 WT-MEK5 120.0.
For CCCN(Cc1cc2ccccc2[nH]c1=O)C(=O)c1cccc([N+](=O)[O-])c1 the results were MEKK3 PB1 HTS 121.0, MEKK2mut PB1 HTS 17.0, dFosB activator -4.9, DNA FID counter -7.4 and MEKK2 WT-MEK5 114.0.
Screening CCN1C(=O)C(CC(=O)Nc2ccc(F)cc2)N(CCCN2CCN(c3ccc(F)cc3)CC2)C1=S (configuration not stated) returned MEKK3 PB1 HTS 107.0, MEKK2mut PB1 HTS 25.0, dFosB activator -7.7, DNA FID counter 29.9, MEKK2 WT-MEK5 143.0*, MEKK2wt confirm 133.0, MEKK2mut confirm 25.0 and MEKK3-MEK5 inh 108.0.
Screening CCN(CC(=O)Nc1ccc(Cl)c(C(F)(F)F)c1)CC(=O)NC1CCS(=O)(=O)C1 (configuration not stated) returned MEKK3 PB1 HTS 101.0, MEKK2mut PB1 HTS -5.0, dFosB activator -4.4, DNA FID counter -21.3 and MEKK2 WT-MEK5 100.0.
For C#CCOCCOCCOCCNc1nc(N2CCN(C(=O)[C@H]([C@@H](C)CC)n3cc([C@@H](N)Cc4ccc(O)cc4)nn3)CC2)nc(N2CCN(C(=O)[C@H]([C@@H](C)CC)n3cc([C@@H](N)CC(C)C)nn3)CC2)n1 the results were MEKK3 PB1 HTS 94.0, MEKK2mut PB1 HTS 20.0, dFosB activator inconclusive, DNA FID counter 47.4*, MEKK2 WT-MEK5 139.0*, MEKK2wt confirm 134.0, MEKK2mut confirm 19.0 and MEKK3-MEK5 inh 101.0.
`Cc1ccc(C(=O)NCCN2CCNC2=O)cc1` gave MEKK3 PB1 HTS 129.0*, MEKK2mut PB1 HTS 28.0, dFosB activator -3.8, DNA FID counter -5.1, MEKK2 WT-MEK5 131.0, MEKK2wt confirm 101.0, MEKK2mut confirm 1.0 and MEKK3-MEK5 inh 99.0.
`O=C(N/N=C/c1c(O)n(-c2ccccc2Cl)c(=O)c2ccccc12)C1COc2ccccc2O1` (configuration not stated) gave MEKK3 PB1 HTS 137.0*, MEKK2mut PB1 HTS 0.0, dFosB activator -9.9, DNA FID counter -19.0, MEKK2 WT-MEK5 103.0, MEKK2wt confirm 100.0, MEKK2mut confirm -1.0 and MEKK3-MEK5 inh 102.0.
Screening Cc1ccc(NC(=O)CCC(=O)OCC(=O)c2ccc(Oc3ccc([N+](=O)[O-])cc3)cc2)cc1 returned MEKK3 PB1 HTS 144.0*, MEKK2mut PB1 HTS 0.0, dFosB activator 1.1, DNA FID counter 1.6, MEKK2 WT-MEK5 108.0, MEKK2wt confirm 101.0, MEKK2mut confirm 1.0 and MEKK3-MEK5 inh 104.0.
`O=C1OC(/C(=C\Nc2cc(Cl)ccc2O)[N+](=O)[O-])c2ccccc21` (configuration not stated) gave MEKK3 PB1 HTS 38.0*[inhibitor], MEKK2mut PB1 HTS -17.0, dFosB activator -2.3, DNA FID counter -1.5, MEKK2 WT-MEK5 52.0, MEKK2wt confirm 100.0, MEKK2mut confirm -1.0 and MEKK3-MEK5 inh 103.0.
For Cn1c(SCC(=O)Nc2cccnc2Cl)nc2ccccc21 the results were dFosB activator 2.5.
Screening OC(COC(c1ccc(Cl)cc1)c1ccc(Cl)cc1)CN1CCCC1 (configuration not stated) returned MEKK3 PB1 HTS 105.0, MEKK2mut PB1 HTS 14.0, dFosB activator -2.8, DNA FID counter 11.6, MEKK2 WT-MEK5 140.0*, MEKK2wt confirm 126.0, MEKK2mut confirm 20.0 and MEKK3-MEK5 inh 102.0.
Screening Cc1cccc2sc(N(CCCN(C)C)C(=O)COc3ccc(Cl)cc3)nc12 returned MEKK3 PB1 HTS 105.0, MEKK2mut PB1 HTS 53.0*, dFosB activator -95.0, DNA FID counter 19.7, MEKK2 WT-MEK5 191.0*, MEKK2wt confirm 168.0, MEKK2mut confirm 28.0 and MEKK3-MEK5 inh 106.0.
Screening CCOc1ccc2nc(N(CCCN(C)C)C(=O)c3ccc(S(=O)(=O)N4CCCC4)cc3)sc2c1 returned MEKK3 PB1 HTS 106.0, MEKK2mut PB1 HTS 16.0, dFosB activator 6.6, DNA FID counter 18.8 and MEKK2 WT-MEK5 124.0.
`COc1ccc(Cn2c(-c3ccco3)nc3c(c(=O)c4ccccc4n3C)c2=O)cc1` gave MEKK3 PB1 HTS 136.0*, MEKK2mut PB1 HTS 28.0, dFosB activator -39.1, DNA FID counter -14.8, MEKK2 WT-MEK5 108.0, MEKK2wt confirm 101.0, MEKK2mut confirm 6.0 and MEKK3-MEK5 inh 106.0.
For OC(COc1cccc2ccccc12)CN1CCCC1 (configuration not stated) the results were MEKK3 PB1 HTS 103.0, MEKK2mut PB1 HTS 10.0, dFosB activator -1.3, DNA FID counter 4.8, MEKK2 WT-MEK5 139.0*, MEKK2wt confirm 133.0, MEKK2mut confirm 15.0 and MEKK3-MEK5 inh 103.0.
Screening COc1ccc(CNCCC(c2ccc(OC(C)C)cc2)c2ccccc2OC)cc1OC (configuration not stated) returned MEKK3 PB1 HTS 112.0, MEKK2mut PB1 HTS 28.0*, dFosB activator 2.4, DNA FID counter 21.3, MEKK2 WT-MEK5 156.0*, MEKK2wt confirm 148.0, MEKK2mut confirm 27.0 and MEKK3-MEK5 inh 112.0.
Screening COc1cc(/C=N/NC(=O)C(=O)NCC2CCCO2)ccc1O (configuration not stated) returned MEKK3 PB1 HTS 162.0*, MEKK2mut PB1 HTS 3.0, dFosB activator -0.7, DNA FID counter 1.4, MEKK2 WT-MEK5 117.0, MEKK2wt confirm 103.0, MEKK2mut confirm 0.0 and MEKK3-MEK5 inh 103.0.
Screening CCc1cc2c(-c3ccccc3)cc(=O)oc2cc1OC(C)C(=O)NCC1CCC(C(=O)O)CC1 (configuration not stated) returned MEKK3 PB1 HTS 98.0, MEKK2mut PB1 HTS 0.0, dFosB activator -10.4, DNA FID counter -47.2 and MEKK2 WT-MEK5 94.0.
Cc1cccc(NC(=O)CN2CCN(CC(=O)Nc3cccc(C)c3)CC2)c1 was read as MEKK3 PB1 HTS 82.0*[inhibitor], MEKK2mut PB1 HTS -10.0, dFosB activator -7.9, DNA FID counter -8.9, MEKK2 WT-MEK5 91.0, MEKK2wt confirm 109.0, MEKK2mut confirm 1.0 and MEKK3-MEK5 inh 105.0.
Cc1cc(=O)[nH]c(SCC(=O)NC2CCCCC2)n1 was read as MEKK3 PB1 HTS 102.0, MEKK2mut PB1 HTS 4.0, dFosB activator 2.6, DNA FID counter -7.9 and MEKK2 WT-MEK5 101.0.
`Cc1ccc(C)c(OCCCNCc2ccccc2)c1` gave MEKK3 PB1 HTS 107.0, MEKK2mut PB1 HTS 9.0, dFosB activator -7.4, DNA FID counter 16.5 and MEKK2 WT-MEK5 129.0.

Compound activity from PubChem.
